Results published in the supplement of paper PMC6555819.

Assays:
Experiment in all cases: PBM binding z-score (relative to random genomic background probes); higher = stronger binding; sequences stand for … in GC…GCGATTGACAGCGTAGAATGAAGG
[1] = test system: FXR:RXRa (NR concentration 270 nM, RXRa partner concentration 90 nM)
Procedure, shortened: (§1)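 The probes on custom Agilent 4×180K protein-binding microarrays were double-stranded, with 34-nt variable regions bearing direct-repeat seeds, single-nucleotide variants, half-site ablations and random human genomic background sequences. Incubation lasted 1 h with ligand-free nuclear receptor dimers in PBS pH 7.4, 2% milk, 0.02% Triton X-100, 1 mM DTT, 0.2 mg/mL BSA and 0.4 mg/ml salmon testes DNA. Antibodies against each partner (one per run) detected bound dimers, and fluorescence scans were regression-normalized. Binding z-scores take the random background probes as reference.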

[2] = test system: LXRa:RXRa (NR concentration 270 nM, RXRa partner concentration 90 nM)
Procedure, shortened: as §1

[3] = test system: LXRa homodimer (NR concentration 270 nM)
Procedure, shortened: as §1

[4] = test system: LXRb:RXRa (NR concentration 270 nM, RXRa partner concentration 90 nM)
Procedure, shortened: as §1

[5] = test system: LXRb homodimer (NR concentration 270 nM)
Procedure, shortened: as §1

[6] = test system: PPARa:RXRa (NR concentration 270 nM, RXRa partner concentration 90 nM)
Procedure, shortened: as §1

[7] = test system: PPARg:RXRa (NR concentration 180 nM, RXRa partner concentration 90 nM)
Procedure, shortened: as §1

[8] = test system: PPARg:RXRa 270nM:90nM, anti-RXR (NR concentration 270 nM, RXRa partner concentration 90 nM)
Procedure, shortened: as §1

[9] = test system: PPARg:RXRa 30nM:10nM, anti-RXR (NR concentration 30 nM, RXRa partner concentration 10 nM)
Procedure, shortened: as §1

[10] = test system: PPARg:RXRa 90nM:30nM, anti-RXR (NR concentration 90 nM, RXRa partner concentration 30 nM)
Procedure, shortened: as §1

[11] = test system: PPARg:RXRa DBDmut IVT, anti-RXR (DBD mutation: RXRa K156A/R161A, NR concentration 270 nM, RXRa partner concentration 90 nM)
Procedure, shortened: as §1

[12] = test system: PPARg:RXRa IVT, anti-PPARg (NR concentration 270 nM, RXRa partner concentration 90 nM)
Procedure, shortened: as §1

[13] = test system: PPARg DBDmut:RXRa IVT, anti-PPARg (DBD mutation: PPARg1 K132A/R137A, NR concentration 270 nM, RXRa partner concentration 90 nM)
Procedure, shortened: as §1

[14] = test system: PPARg DBDmut IVT, anti-PPARg (DBD mutation: PPARg1 K132A/R137A, NR concentration 270 nM)
Procedure, shortened: as §1

[15] = test system: PPARg homodimer (NR concentration 180 nM)
Procedure, shortened: as §1

[16] = test system: PXR:RXRa (NR concentration 270 nM, RXRa partner concentration 90 nM)
Procedure, shortened: as §1

[17] = test system: PXR homodimer (NR concentration 270 nM)
Procedure, shortened: as §1

[18] = test system: RARa:RXR (NR concentration 270 nM, RXRa partner concentration 90 nM)
Procedure, shortened: as §1

[19] = test system: RARa homodimer (NR concentration 270 nM)
Procedure, shortened: as §1

[20] = test system: RARb:RXRa (NR concentration 270 nM, RXRa partner concentration 90 nM)
Procedure, shortened: as §1

Sequence	PBM binding z-score [1]	PBM binding z-score [2]	PBM binding z-score [3]	PBM binding z-score [4]	PBM binding z-score [5]	PBM binding z-score [6]	PBM binding z-score [7]	PBM binding z-score [8]	PBM binding z-score [9]	PBM binding z-score [10]	PBM binding z-score [11]	PBM binding z-score [12]	PBM binding z-score [13]	PBM binding z-score [14]	PBM binding z-score [15]	PBM binding z-score [16]	PBM binding z-score [17]	PBM binding z-score [18]	PBM binding z-score [19]	PBM binding z-score [20]
AGTCAAAGTTCATCTAGGTAACGTTAGATATGCT	6.45	6.1	5.46	3.96	1.99	4.88	6.36	6.31	3.3	5.58	1.25	3.81	1.67	1.07	2.67	5.32	7.67	4.08	0.982	5
CGAACTACGTCAAGGACAGTGAATCTCCGCACGC	-0.000991	-0.458	0.0307	-0.729	-0.268	-0.387	0.65	-0.549	-0.403	-0.799	-0.146	-0.464	-0.384	-0.387	-0.76	-0.445	0.128	-0.00341	-0.551	0.27
GGAACGAGGGCATTCAAGTTGATAGCATGGCGAT	1.18	1.46	-0.583	0.241	-0.723	1.52	1.12	0.948	-0.0725	0.427	2.92	2.13	-0.155	-0.574	-0.338	2.92	0.722	0.791	-0.689	1.9
AGTCAAAGTTCAGGACGAGGTAACGTAGAGCACG	4.1	3.8	1.01	2.04	0.385	3.59	4.68	4.62	2.13	3.9	0.103	2.2	0.482	0.536	1.57	2.79	0.943	2.87	0.443	4.25
AGTCAAAGTTCAGGACGTGGTAACGTAAAGCACG	3.46	3.57	0.963	1.49	0.114	3.12	4.28	4.75	2.07	3.71	-0.468	1.64	0.643	0.0633	1.68	2.15	0.643	1.86	0.703	4.15
AATACAGGGTCATCGTAGGCCACAGTACGCACAG	7.48	6.72	3.33	4.97	1.33	5.98	7.16	6.32	2.8	5.05	3.1	4.6	2.5	1.08	2.97	5.59	0.511	5.47	1.06	4.59
CGTCCAAGGTCTTAGGAGGTCAGTGAAGACAGAT	1.69	3.12	0.984	2.03	-0.404	2.28	0.427	1.06	0.0477	0.43	0.587	1.31	-0.3	-0.454	1.17	3.07	0.796	2.15	-0.152	2.46
ACACACAGGTGATGAAGGTAACTCAGGCTATCAT	-0.0193	0.147	0.256	-0.0371	-0.0459	0.299	0.913	0.223	0.238	0.167	0.704	1.02	0.73	0.679	0.0611	-0.0363	0.251	0.28	0.957	0.355
AGAAGGAGGTTACCAAAGATCAGGGAAACGCTTG	0.978	5.85	0.0257	2.9	0.368	2.79	1.84	2.1	0.736	1.37	2.51	2.63	0.699	0.604	0.719	1.25	0.551	1.46	0.412	1.89
CAAACTAGGGCACGAAAGGTCAAAGTCGAATGAC	5.64	6.93	6.08	5.54	1.5	6.49	8.39	7.22	5.17	7.03	7.59	8.38	2.22	0.682	2.46	5.93	1.28	6.53	1.46	4.98
TCTGCTAGGTCCACGATGGTCAGCTAATCTGCTA	-0.34	-0.399	-0.522	-0.79	-0.988	-0.24	-0.332	0.324	1.16	0.768	0.568	-0.114	-0.95	-0.628	-0.907	-0.483	-1.23	-0.477	-1.27	0.204
CCTAATGGGCCAAAGGTCATTGATTCCAATGCTC	5.18	5.16	3.94	4.84	1.08	6.03	11.8	9.96	11.9	12.1	3.94	6.02	0.0676	-0.678	4.32	5.26	1.81	6.51	1.99	4.57
TTTGCTAGGTCAGTTGGTCAGCTAACGAGCTGCC	1.15	1.41	0.52	0.404	0.521	1.54	1.1	1.77	-0.172	1.34	3.23	3.87	-0.438	-0.0692	0.648	0.0416	-0.599	0.42	-0.935	3.31
CGAACGAGAGCATGAGTTGATAGCAAATGCCGAT	-0.453	-0.53	-0.103	-0.828	-0.953	-0.357	0.777	0.133	-0.214	-0.282	-0.221	-0.445	0.0684	-0.174	-0.221	-0.273	-0.148	-0.442	-0.33	-0.53
